Giardia kill: kills Giardia lamblia | Giardia lamblia trophozoite viability | activity change, % at 7.66 µM, hits read low | actives 0.15% (n = 340,000) | AID 540267; in the data active means activity change below about -80%; inconclusive means between about -30% and that limit;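 further: parasites exposed to compound for two days anaerobically before the ATP read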
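Giardia lamblia trophozoites (100 cells/well) were incubated with compounds for 48 h at 37 deg C under anaerobic conditions. Viability was read as ATP content by one-step luminescence after 15-30 min at room temperature.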
ELG1 DNA repair: blocks ELG1-dependent DNA repair in HEK293T cells; AID 504467; Potency, µM (titrated, usually from 46.1 µM), usual class: inhibitors; actives 2.3% (n = 330,000); HEK293T ELG1-luciferase reporter, luminescence, 16 h; DNA damage induced by 5-fluorouridine; further: nearly all actives have a fitted effect of over 55% in size
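HEK293T cells expressing luciferase-tagged ELG1 (2,000/well) received 5-Fluorouridine plus compound or DMSO for 16 hr at 37 °C. Luciferase was read by ONE-Glo luminescence after 30 min at room temperature.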
Coupling enz: inhibits coupling enzyme system, counter-screen for aldolase hits; coupling enzyme system counterscreen, AmpLite Red fluorescence; activity change, negative = inhibition, % at 58.2 µM, hits read low; actives 0.67% (n = 290,000); AID 2472; in the data active means activity change below about -30%
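Fluorescence at 525 nm excitation and 598 nm emission measured inhibition of the coupled detection system without aldolase. Compounds (at 57.5 uM final) were preincubated 10 min at room temperature with coupling enzyme reagent before a 20 min substrate/AmpLite Red step.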
Sfp inh: inhibitors of Bacillus subtilis Sfp phosphopantetheinyl transferase. Q9F4F7. Biochemical Sfp PPTase activity, qHTS. Potency, µM, most hits filed as inhibitors. actives 3.5% (n = 310,000). AID 1490;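 further: the enzyme is Sfp with the accession as filed and its product quenches rhodamine fluorescence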
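Sfp 15 nM + cpd, 15 min RT; start w/ rhodamine-CoA 5 uM, BHQ-2-YbbR 12.5 uM (final); 50 mM Hepes pH 7.6, 10 mM MgCl2, 0.01% NP-40, 0.01% BSA; read 525/598 nm at 0 and 30 min.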
Large screens that a line does not name were inactive; ! = not active in a repeat. Compounds with a hit are over-represented: about 5.5% of the library has one in this group of screens. Unless noted, the call rests on the fitted dose curve; in most records, active means well fitted curve in the direction sought with a large enough effect; inconclusive means small, poorly fitted or top-dose-only effect, or another doubt; inactive means no such curve, though single readings can be large; an effect the other way counts as inactive or inconclusive.

COc1ccc2c(c1)c(CC(=O)NCc1cc([N+](=O)[O-])ccc1O)c(C)n2C(=O)c1ccc(Cl)cc1	ELG1 DNA repair inconclusive, Sfp inh inconclusive (no result: Coupling enz)
COc1ccccc1-c1cc(C(=O)Nc2cc(C)n(Cc3ccc(Cl)cc3)n2)no1	Sfp inh 40µM
CC(=O)C1=C(C)NC(SCC(=O)c2cc(Cl)ccc2Cl)=C(C#N)C1c1ccco1 (stereo not given)	ELG1 DNA repair inconclusive, Sfp inh 35µM
CC(Sc1nc(C(C)(C)C)cc(-c2ccccc2)c1C#N)C(=O)Nc1ccccc1 (stereo not given)	Sfp inh 14µM
CCN(CC)S(=O)(=O)c1ccc(N=Nc2c(C)[nH]n(C(N)=S)c2=O)cc1	ELG1 DNA repair inconclusive, Sfp inh 79.4µM
Cc1ccc(Cc2ccccc2C(=O)O)cc1	none (no result: ELG1 DNA repair, Coupling enz, Sfp inh)
CCn1c(SCC(=O)N(C)c2c(N)n(Cc3ccccc3)c(=O)[nH]c2=O)nc2ccccc21	Sfp inh 28µM
CC1CN(C2CCN(C(=O)COc3ccc(Cl)cc3)CC2)CC(C)O1 (stereo not given)	Sfp inh 71µM
O=C(Nc1ccc(Cl)c(S(=O)(=O)N2CCOCC2)c1)c1ccc2c(c1)OCO2	ELG1 DNA repair 6.5µM (no result: Coupling enz, Sfp inh)
CCNS(=O)(=O)c1ccc(CCC(=O)N2CCN(Cc3ccccc3)CC2)cc1	none
Oc1c(C=NCc2ccncc2)sc2ccccc12	Sfp inh 28µM
Cc1cccc(NC(=O)c2nc[nH]c2C(=O)NCCCCCNC(=O)OC(C)(C)C)c1	ELG1 DNA repair 21µM (no result: Coupling enz, Sfp inh)
CC(C(=O)Nc1ccc(O)cc1)c1cccc(C(=O)c2ccccc2)c1 (stereo not given)	ELG1 DNA repair 16µM
Cc1ccc(C2=NC(=O)/C(=C/c3cc(O)c(O)c(Br)c3)S2)cc1	Sfp inh 45µM
CC(C)C1=C2OC(N)=C(C#N)C(C#N)=C2C(C)CC1 (stereo not given)	Coupling enz -39, Sfp inh 79µM
COc1ccccc1C(CNC(=O)c1ccc(OCc2c(C)noc2C)cc1)N1CCCC1 (stereo not given)	none (no result: Coupling enz, Sfp inh)
Cc1cc(NC(=O)c2ccc3c(c2)OCO3)no1	ELG1 DNA repair inconclusive
Cc1ccc(CC2SC(N=C(N)N)=NC2=O)cc1 (stereo not given)	none
COc1cc(/C=N/NC(=O)c2ccc3ccccc3c2)ccc1Oc1ccc([N+](=O)[O-])cn1	ELG1 DNA repair 16µM
OCc1cn(-c2ccccc2)nc1-c1cc2ccccc2o1	ELG1 DNA repair inconclusive, Sfp inh 56µM
O=C(O)CSc1ncnc2c1oc1ccccc12	none
COc1ccc(C2NC(C(=O)O)Cc3c2[nH]c2ccccc32)cc1OC (stereo not given)	none
Cc1ccc2c(c1)nnn2C1CCN(S(=O)(=O)c2ccc(C(=O)N3CC(C)CC(C)C3)cc2)CC1 (stereo not given)	ELG1 DNA repair 20.6µM
Cc1ccc2c(c1)nnn2C1CCN(CC(=O)c2ccc(Cl)cc2)CC1	none
CN(C)S(=O)(=O)c1cccc(-c2nnc(SCc3cc(Cl)cc4c3OCOC4)n2N)c1	ELG1 DNA repair inconclusive, Sfp inh 32µM
CC(C)(C)OC(=O)NCCCCCNC(=O)c1[nH]cnc1C(=O)N[C@@H](CCCCNC(=O)OC(C)(C)C)C(=O)OC(C)(C)C	ELG1 DNA repair inconclusive
O=C(NN1C(=O)/C(=C/C=C/c2ccco2)SC1=S)c1ccncc1	Sfp inh 7.9µM
CN(C(=O)c1ccc(N2CCCCC2)c([N+](=O)[O-])c1)C1(C)CCS(=O)(=O)C1 (stereo not given)	none (no result: Coupling enz)
COc1ccc(Cn2c3ccc(OC)cc3c3nc4ccccc4nc32)cc1	none
CN(C)c1ccc(NC(=O)CN2CCC(N3CCCCC3)CC2)cc1	Sfp inh 89µM
COc1ccccc1-c1cc(=O)c2cc(O)ccc2o1	none (no result: Giardia kill, ELG1 DNA repair)
COc1nccnc1NS(=O)(=O)c1ccc(NC(=S)NC(=O)c2ccc(F)cc2)cc1	Sfp inh 50.1µM
C[C@@H](NC(=O)[C@@H]1Cc2ccccc2CN1)C(=O)NCC1CCCO1 (stereo not given in full)	ELG1 DNA repair inconclusive (no result: Coupling enz)
S=c1nc2ccccc2c2nc(-c3ccccc3)[nH]n12	ELG1 DNA repair inconclusive
O=C1C(Cl)=C(NCC2CCCO2)C(=O)N1C1CCCCC1 (stereo not given)	Sfp inh 40µM
Cc1nnc(SCc2cc([N+](=O)[O-])cc3c2OCOC3)n(N)c1=O	none
COC(=O)CCC(=O)OC1(C)C(=O)C=C2C=C(C3CC3)N(Cc3ccccc3)C=C2C1=O (stereo not given)	none
Cc1ccc2c(c1)nnn2C1CCN(S(=O)(=O)c2ccc(C(=O)N(C)C)cc2)CC1	ELG1 DNA repair 18.4µM
O=C1CC(c2ccc(O)c(O)c2)Oc2c1ccc(O)c2O (stereo not given)	Sfp inh 56µM
CCOc1ccccc1/C=N/n1c(COc2ccccc2)n[nH]c1=S	Sfp inh 35µM
CCC(=O)NCCNc1nc2cc(C)cc(C)c2cc1C#N	ELG1 DNA repair inconclusive
COc1ccc(C(CNC(=O)c2oc3c(Cl)cccc3c2C)N2CCCC2)cc1 (stereo not given)	ELG1 DNA repair inconclusive (no result: Coupling enz, Sfp inh)
COc1c(C)cc(S(=O)(=O)NCc2ccccn2)c(C)c1C	ELG1 DNA repair inconclusive
Cc1ccc(C)c(S(=O)(=O)N2CCN(c3nc(-c4cccnc4)nc4ccccc34)CC2)c1	ELG1 DNA repair 18µM (no result: Coupling enz, Sfp inh)
Cc1ccc(C)c(NC(=O)c2cc([N+](=O)[O-])cc([N+](=O)[O-])c2)c1	none
CCOc1ccc2nc(NC(=S)N(C)C)sc2c1	ELG1 DNA repair inconclusive, Sfp inh 40µM
COC(=O)c1ccc(OC(=O)CS(=O)c2ccccc2[N+](=O)[O-])cc1 (stereo not given)	none
O=[N+]([O-])c1c(NCCCO)cc(N2CCN(Cc3ccc4c(c3)OCO4)CC2)c2nonc12	ELG1 DNA repair 23.1µM
COc1ccc(NS(=O)(=O)c2cccc(C(=O)NNC(=O)c3ccccc3OC)c2)cc1	none (no result: Coupling enz, Sfp inh)
CC(C)C(=O)Nc1cccc(-c2nc3ncccc3o2)c1	none
Cn1ccnc1SCC(=O)Nc1ccc(Br)cc1C(F)(F)F	ELG1 DNA repair inconclusive (no result: Coupling enz)
O=C1CC(c2ccccc2)(c2ccccc2)c2ccccc21	none (no result: ELG1 DNA repair, Coupling enz, Sfp inh)
COc1ccc(NC(=O)Cc2nnc(SCC(=O)NC3CCCCC3C)n2C)cc1 (stereo not given)	none
COc1ccc(S(=O)(=O)NC2CCCC2)cc1C(N)=O	none (no result: Coupling enz)
CCC1(C)Cc2c(C#N)c(N)sc(=S)c2CO1 (stereo not given)	Sfp inh 13µM
